Experimental data as given in paper PMC7862700, “An all-to-all approach to the identification of sequence-specific readers for epigenetic DNA modifications on cytosine”.

Assays:
Assay in all cases: DAPPL (digital affinity profiling via proximity ligation, sequencing); 10 mM Tris-HCl pH 7.5, 50 mM NaCl, 1 mM DTT, 4% glycerol, room temperature, 30 min; GST-TFs on glutathione beads, 16-mer random dsDNA library, 0.1% formaldehyde crosslink after washing; high values mean tight binding
Details in all cases: protein: recombinant; tags: N-terminal GST; dsDNA, one strand shown
GABPA = target: T1, GABPA (Homo sapiens, UniProt Q06546 1-454)
T1 sequence: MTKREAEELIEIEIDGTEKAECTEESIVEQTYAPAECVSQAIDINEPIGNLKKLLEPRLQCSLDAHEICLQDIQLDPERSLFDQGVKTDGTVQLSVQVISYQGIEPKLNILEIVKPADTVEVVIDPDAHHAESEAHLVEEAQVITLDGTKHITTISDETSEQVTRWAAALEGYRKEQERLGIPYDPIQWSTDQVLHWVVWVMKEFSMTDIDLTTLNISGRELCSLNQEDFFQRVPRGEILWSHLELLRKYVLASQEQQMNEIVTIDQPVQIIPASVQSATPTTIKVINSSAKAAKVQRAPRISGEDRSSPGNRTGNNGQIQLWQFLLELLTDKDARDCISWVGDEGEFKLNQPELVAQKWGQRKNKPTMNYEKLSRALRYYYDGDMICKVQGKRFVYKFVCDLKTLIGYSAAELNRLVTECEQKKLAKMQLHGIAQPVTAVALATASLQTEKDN
Outline: (§1)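 GST fusions of human transcription factors were expressed in yeast and captured with glutathione beads. Once given DNA barcodes and pooled alongside a tag-only sample, they were incubated for 30 min at room temperature with 200 nmole of a random double-stranded 16-mer DNA library in Tris/NaCl/DTT/glycerol buffer, then washed, crosslinked (0.1% formaldehyde), proximity-ligated, PCR-amplified and sequenced on an Illumina NextSeq500. The binding signal of each hexamer is its read frequency for a factor divided by its frequency for the tag-only sample.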

ELF1 = ELF1 (Homo sapiens, UniProt P32519 1-619)
Sequence of ELF1 (P32519 whole entry): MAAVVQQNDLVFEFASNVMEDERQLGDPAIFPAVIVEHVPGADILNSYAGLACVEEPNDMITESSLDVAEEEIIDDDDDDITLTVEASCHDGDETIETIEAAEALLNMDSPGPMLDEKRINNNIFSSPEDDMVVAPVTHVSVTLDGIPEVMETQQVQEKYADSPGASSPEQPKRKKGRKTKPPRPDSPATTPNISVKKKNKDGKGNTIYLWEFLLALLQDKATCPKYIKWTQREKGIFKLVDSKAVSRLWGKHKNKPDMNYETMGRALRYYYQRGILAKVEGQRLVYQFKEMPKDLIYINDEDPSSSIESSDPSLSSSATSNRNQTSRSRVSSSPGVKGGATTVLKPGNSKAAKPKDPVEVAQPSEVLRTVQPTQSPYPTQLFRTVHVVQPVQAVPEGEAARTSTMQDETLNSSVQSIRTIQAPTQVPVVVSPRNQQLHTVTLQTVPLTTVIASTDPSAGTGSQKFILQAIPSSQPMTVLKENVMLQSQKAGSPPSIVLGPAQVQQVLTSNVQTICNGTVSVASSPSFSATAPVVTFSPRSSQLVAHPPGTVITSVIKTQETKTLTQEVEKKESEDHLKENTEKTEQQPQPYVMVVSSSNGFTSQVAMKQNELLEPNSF
Outline: as §1

ETV5 = ETV5 (Homo sapiens, UniProt P41161 1-510)
Sequence of ETV5 (P41161 whole entry): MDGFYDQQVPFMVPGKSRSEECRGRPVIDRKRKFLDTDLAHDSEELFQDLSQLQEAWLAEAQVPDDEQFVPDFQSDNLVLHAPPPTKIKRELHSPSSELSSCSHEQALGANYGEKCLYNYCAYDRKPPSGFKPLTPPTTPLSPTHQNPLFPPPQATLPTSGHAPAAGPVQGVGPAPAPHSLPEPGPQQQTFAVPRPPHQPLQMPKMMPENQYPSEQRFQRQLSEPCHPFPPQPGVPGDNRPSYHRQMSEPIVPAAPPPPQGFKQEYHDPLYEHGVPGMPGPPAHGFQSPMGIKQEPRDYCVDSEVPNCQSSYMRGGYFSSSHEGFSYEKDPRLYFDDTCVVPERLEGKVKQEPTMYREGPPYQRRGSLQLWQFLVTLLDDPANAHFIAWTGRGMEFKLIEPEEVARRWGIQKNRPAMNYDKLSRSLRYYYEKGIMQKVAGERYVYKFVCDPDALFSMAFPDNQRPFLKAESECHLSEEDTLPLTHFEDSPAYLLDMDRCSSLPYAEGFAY
Outline: as §1

ERF = target: T2, ERF (Homo sapiens, UniProt P50548 1-548)
T2 sequence: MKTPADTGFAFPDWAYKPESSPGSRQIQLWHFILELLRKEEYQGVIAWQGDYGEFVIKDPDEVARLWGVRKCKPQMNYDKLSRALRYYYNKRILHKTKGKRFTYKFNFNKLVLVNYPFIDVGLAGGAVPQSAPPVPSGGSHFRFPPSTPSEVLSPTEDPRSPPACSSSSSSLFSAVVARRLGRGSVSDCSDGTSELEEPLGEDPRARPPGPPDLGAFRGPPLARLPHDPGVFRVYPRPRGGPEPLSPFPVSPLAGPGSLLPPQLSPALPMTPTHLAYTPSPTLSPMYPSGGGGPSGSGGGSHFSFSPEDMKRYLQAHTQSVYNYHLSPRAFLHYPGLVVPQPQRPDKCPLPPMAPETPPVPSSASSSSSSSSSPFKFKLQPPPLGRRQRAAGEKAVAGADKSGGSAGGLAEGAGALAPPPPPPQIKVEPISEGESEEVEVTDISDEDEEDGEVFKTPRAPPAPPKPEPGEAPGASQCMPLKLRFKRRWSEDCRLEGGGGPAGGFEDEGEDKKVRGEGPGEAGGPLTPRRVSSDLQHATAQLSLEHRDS
Outline: as §1

ETV3L = target: T3, ETV3L (Homo sapiens, UniProt Q6ZN32 1-361)
T3 sequence: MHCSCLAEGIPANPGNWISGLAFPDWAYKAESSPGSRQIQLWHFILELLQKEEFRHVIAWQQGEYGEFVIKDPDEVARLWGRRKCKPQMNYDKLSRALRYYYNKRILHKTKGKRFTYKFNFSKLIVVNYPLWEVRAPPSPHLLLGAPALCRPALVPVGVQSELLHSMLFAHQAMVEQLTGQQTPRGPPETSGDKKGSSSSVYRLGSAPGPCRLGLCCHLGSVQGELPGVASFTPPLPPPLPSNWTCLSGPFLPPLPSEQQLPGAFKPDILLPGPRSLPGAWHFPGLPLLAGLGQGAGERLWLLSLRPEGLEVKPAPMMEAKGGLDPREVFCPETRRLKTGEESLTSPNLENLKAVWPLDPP
Outline: as §1

ETV7 = target: T4, ETV7 (Homo sapiens, UniProt Q9Y603 1-341)
T4 sequence: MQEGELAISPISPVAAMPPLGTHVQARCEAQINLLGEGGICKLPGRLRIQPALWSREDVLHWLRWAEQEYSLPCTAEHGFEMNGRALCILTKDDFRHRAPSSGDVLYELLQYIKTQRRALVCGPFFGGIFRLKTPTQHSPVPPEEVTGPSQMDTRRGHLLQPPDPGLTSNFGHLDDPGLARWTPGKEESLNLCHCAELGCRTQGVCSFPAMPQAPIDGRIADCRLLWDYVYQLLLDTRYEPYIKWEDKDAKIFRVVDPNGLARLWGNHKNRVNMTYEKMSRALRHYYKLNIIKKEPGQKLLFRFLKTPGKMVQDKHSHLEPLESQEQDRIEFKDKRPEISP
Outline: as §1

ELK1 = target: T5, ELK1 (Homo sapiens, UniProt P19419 1-428)
T5 sequence: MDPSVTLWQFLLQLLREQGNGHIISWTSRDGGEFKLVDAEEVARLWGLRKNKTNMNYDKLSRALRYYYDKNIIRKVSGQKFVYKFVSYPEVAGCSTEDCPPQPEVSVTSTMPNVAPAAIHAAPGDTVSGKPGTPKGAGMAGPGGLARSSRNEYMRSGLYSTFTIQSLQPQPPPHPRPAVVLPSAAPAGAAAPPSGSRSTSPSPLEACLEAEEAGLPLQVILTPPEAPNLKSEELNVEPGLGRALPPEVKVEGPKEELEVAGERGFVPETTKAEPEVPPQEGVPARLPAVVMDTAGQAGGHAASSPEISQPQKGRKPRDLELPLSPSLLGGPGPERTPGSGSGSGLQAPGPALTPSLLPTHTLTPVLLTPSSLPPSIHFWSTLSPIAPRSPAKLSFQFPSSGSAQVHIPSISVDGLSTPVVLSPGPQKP
Outline: as §1

ERG = target: T6, ERG (Homo sapiens, UniProt P11308 1-479)
T6 sequence: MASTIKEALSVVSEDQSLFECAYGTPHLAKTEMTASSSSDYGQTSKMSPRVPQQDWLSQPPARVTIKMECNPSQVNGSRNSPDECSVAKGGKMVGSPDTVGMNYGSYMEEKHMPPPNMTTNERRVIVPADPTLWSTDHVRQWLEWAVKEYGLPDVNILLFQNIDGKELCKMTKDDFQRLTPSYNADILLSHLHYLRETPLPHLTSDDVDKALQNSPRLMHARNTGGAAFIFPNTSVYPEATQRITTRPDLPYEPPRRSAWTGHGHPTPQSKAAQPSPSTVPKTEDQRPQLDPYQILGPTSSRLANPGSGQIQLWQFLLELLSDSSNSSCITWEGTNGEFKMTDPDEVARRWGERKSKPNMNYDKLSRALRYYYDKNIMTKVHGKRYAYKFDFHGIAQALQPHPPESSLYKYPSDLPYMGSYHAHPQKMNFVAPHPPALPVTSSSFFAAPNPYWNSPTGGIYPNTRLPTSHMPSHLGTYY
Outline: as §1

EHF = target: T7, EHF (Homo sapiens, UniProt Q9NZC4 1-300)
T7 sequence: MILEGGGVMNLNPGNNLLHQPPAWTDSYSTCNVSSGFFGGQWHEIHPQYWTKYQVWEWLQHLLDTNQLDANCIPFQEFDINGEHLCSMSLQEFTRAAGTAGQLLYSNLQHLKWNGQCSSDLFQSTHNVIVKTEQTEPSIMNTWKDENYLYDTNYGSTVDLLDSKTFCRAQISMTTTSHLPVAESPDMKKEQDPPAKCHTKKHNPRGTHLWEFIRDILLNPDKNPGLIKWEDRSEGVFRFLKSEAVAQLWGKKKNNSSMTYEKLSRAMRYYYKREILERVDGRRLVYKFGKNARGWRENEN
Outline: as §1

SPIB = SPIB (Homo sapiens, UniProt Q01892 1-262)
Sequence of SPIB (Q01892 whole entry): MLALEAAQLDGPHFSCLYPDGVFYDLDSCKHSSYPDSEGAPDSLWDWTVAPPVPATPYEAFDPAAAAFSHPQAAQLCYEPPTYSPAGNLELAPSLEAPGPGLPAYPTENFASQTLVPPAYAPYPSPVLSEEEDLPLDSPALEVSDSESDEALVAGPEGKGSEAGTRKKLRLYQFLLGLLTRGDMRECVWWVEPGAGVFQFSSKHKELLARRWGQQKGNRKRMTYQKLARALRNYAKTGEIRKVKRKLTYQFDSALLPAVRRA
Outline: as §1

ELF3 = target: T8, ELF3 (Homo sapiens, UniProt P78545 1-371)
T8 sequence: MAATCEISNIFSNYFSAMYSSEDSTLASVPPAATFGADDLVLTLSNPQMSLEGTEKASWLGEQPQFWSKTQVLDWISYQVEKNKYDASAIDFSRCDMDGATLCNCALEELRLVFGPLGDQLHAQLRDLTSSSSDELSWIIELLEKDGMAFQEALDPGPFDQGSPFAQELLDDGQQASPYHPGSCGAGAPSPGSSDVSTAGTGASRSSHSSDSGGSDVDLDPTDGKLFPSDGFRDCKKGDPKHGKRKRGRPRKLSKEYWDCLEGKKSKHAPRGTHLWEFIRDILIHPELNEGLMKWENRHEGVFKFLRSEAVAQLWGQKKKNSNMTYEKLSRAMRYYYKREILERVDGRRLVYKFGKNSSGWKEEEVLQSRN
Outline: as §1

SPDEF = target: T9, SPDEF (Homo sapiens, UniProt O95238 1-335)
T9 sequence: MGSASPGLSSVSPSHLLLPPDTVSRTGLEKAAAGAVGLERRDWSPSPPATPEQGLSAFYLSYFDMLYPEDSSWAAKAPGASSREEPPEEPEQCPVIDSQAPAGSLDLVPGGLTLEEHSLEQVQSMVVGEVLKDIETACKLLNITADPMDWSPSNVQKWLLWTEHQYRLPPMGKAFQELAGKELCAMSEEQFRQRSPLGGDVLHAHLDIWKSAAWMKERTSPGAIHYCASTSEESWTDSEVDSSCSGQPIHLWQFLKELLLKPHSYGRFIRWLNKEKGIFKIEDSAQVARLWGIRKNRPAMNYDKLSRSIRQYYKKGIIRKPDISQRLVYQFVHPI
Outline: as §1

ETV3 = target: T10, ETV3 (Homo sapiens, UniProt P41162-2 1-143)
T10 sequence: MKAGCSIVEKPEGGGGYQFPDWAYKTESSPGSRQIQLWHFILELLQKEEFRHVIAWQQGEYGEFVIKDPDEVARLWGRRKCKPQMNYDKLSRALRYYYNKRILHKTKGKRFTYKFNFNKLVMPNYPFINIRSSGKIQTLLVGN
Outline: as §1

ETV6 = ETV6 (Homo sapiens, UniProt P41212 1-452)
Sequence of ETV6 (P41212 whole entry): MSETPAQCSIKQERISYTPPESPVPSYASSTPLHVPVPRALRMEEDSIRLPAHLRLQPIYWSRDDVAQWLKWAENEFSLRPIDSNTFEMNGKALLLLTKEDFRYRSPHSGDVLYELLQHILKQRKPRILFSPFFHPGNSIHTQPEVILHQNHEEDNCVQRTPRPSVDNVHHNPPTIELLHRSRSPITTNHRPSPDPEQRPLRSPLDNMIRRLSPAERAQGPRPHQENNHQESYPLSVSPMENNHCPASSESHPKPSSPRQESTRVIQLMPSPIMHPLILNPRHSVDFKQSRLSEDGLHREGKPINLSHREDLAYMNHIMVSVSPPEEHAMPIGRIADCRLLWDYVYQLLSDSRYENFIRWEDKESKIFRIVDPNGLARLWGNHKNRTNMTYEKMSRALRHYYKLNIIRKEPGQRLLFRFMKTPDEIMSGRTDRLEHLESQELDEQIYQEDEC
Outline: as §1

Row | Sequence | binding signal (GABPA) | binding signal (ELF1) | binding signal (ETV5) | binding signal (ERF) | binding signal (ETV3L) | binding signal (ETV7) | binding signal (ELK1) | binding signal (ERG) | binding signal (EHF) | binding signal (SPIB) | binding signal (ELF3) | binding signal (SPDEF) | binding signal (ETV3) | binding signal (ETV6)
1 | GCTAGA | 1.03 fold enrichment (6-mer frequency, TF over GST control) | 1.01 fold enrichment (6-mer frequency, TF over GST control) | 1.02 fold enrichment (6-mer frequency, TF over GST control) | 1.07 fold enrichment (6-mer frequency, TF over GST control) | 1.04 fold enrichment (6-mer frequency, TF over GST control) | 1 fold enrichment (6-mer frequency, TF over GST control) | – | – | – | – | – | – | – | –
2 | GGGAAA | 1.02 fold enrichment (6-mer frequency, TF over GST control) | – | 1.05 fold enrichment (6-mer frequency, TF over GST control) | 1.02 fold enrichment (6-mer frequency, TF over GST control) | 1.05 fold enrichment (6-mer frequency, TF over GST control) | 1.12 fold enrichment (6-mer frequency, TF over GST control) | 1.05 fold enrichment (6-mer frequency, TF over GST control) | 1.03 fold enrichment (6-mer frequency, TF over GST control) | 1.07 fold enrichment (6-mer frequency, TF over GST control) | 1.1 fold enrichment (6-mer frequency, TF over GST control) | 1.03 fold enrichment (6-mer frequency, TF over GST control) | 1.01 fold enrichment (6-mer frequency, TF over GST control) | 1.03 fold enrichment (6-mer frequency, TF over GST control) | 1.22 fold enrichment (6-mer frequency, TF over GST control)
